{"source": "PubChem BioAssay (NCATS)", "note": "Records with an inconclusive call do not appear. A number with no mark means an inactive call. The source made the active and inactive calls. Calls follow the shape of the dose curve; as a rule, active = well fitted inhibition curve with a large enough effect; inconclusive = small, poorly fitted or top-dose-only effect; inactive = no such curve, though single readings can be large or run the other way. Potency is read from the fitted curve at half-maximal effect.", "data": [{"assay": "NS1 protein of Zika virus - qHTS assay to identify small molecule inhibitors in human HEK 293 cells (AID 1347053); also: nearly all actives have a fitted effect of over 55% in size;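 as to activity change, negative = inhibition: plate controls were infected untreated cells for no effect and uninfected cells for full effect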", "details": "HEK293 ZIKV MR766 infection, NS1 TR-FRET, 24 h; series mostly up to 46.1 µM; activity change, negative = inhibition: at the top concentration", "from_the_text": "National Center for Advancing Translational Sciences [NCATS]\nJohns Hopkins University School of Medicine\nThe non-structural 1 (NS1) protein of zika virus is known to associate with the viral replication complex. This cell-based TR-FRET ZIKV NS-1 assay measures the increased NS-1 protein in human HEK 293 cells after a 24-hour Zika virus infection by a TR-FRET assay readout. A decrease in the Time-resolved fluorescence energy transfer (TR-FRET) signal in this assay by small molecule treatment indicates an inhibitory effect of the small molecule on the expression of Zika virus NS1 correlating with Zika virus replication.\nHEK 293 cells were cultured in EMEM (ATCC, Cat. # 30-2003) medium with 10% fetal bovine serum (GE healthcare Life Sciences, Cat. # SH30071.03), and 1% Pen/Strep (Gibco, Cat. # 15140-122). Cells were seeded in the assay plate and incubated at 37 C with 5% CO2 for 20 hours. Compounds were added to cells and incubated for one hour before addition of ZIKV MR766 strain solution to cells (MOI = 0.5). After an incubation at 37 C for 24 hours, the reagent mixture of TR-FRET ZIKV NS1 assay using two anti-ZIKV NS1 antibodies was added to assay plates. The TR-FRET signals in assay plates were measured using an Envision plate reader (PerkinElmer). Data were normalized by using the cell-containing wells without ZIKV as a negative control (0% NS-1) and wells containing ZIKV infected cells as a positive control (100% NS-1 level).", "values": [{"smiles": "CC(C)n1c(C=C[C@H](O)C[C@H](O)CC(=O)O)c(-c2ccc(F)cc2)c2ccccc21", "activity change, negative = inhibition": "-0.0163%"}, {"smiles": "CC[C@H](C=C[C@@H](C)[C@H]1CC[C@H]2[C@@H]3CC=C4C[C@@H](O)CC[C@]4(C)[C@@H]3CC[C@]12C)C(C)C", "activity change, negative = inhibition": "1.71% [at 20.1 µM]"}, {"smiles": "Cc1ccc(C2=Nc3ccc(Cl)cc3OC2)cc1", "activity change, negative = inhibition": "2.57%"}, {"smiles": "O=[N+]([O-])c1ccc(Nc2ccccc2-c2ccccc2)c2nonc12", "activity change, negative = inhibition": "-2.6%"}, {"smiles": "C[C@@H]1C[C@H]2[C@@H]3CCC4=CC(=O)C=C[C@]4(C)[C@@]3(F)[C@@H](O)C[C@]2(C)[C@@]1(O)C(=O)CO", "activity change, negative = inhibition": "1.51%"}, {"smiles": "N#CC(=C1Nc2ccccc2S1)c1ccnc(OCc2ccc(CN3CCOCC3)cc2)n1", "activity change, negative = inhibition": "-4.34%"}, {"smiles": "O=C(c1ccc(C(=O)N2CCC(N3CCCC3)CC2)c(Nc2ccccc2)c1)N1CCC(N2CCCC2)CC1", "activity change, negative = inhibition": "3.28%"}, {"smiles": "COc1nccc(-c2c(-c3ccc(F)cc3)ncn2C2CCNCC2)n1", "activity change, negative = inhibition": "0.102%"}, {"smiles": "CCC(c1ccc(O)cc1)C(CC)c1ccc(O)cc1", "note": "(stereo not given)", "activity change, negative = inhibition": "2.64%"}, {"smiles": "C[C@H]1COC2=C1C(=O)C(=O)c1c2ccc2c1CCCC2(C)C", "activity change, negative = inhibition": "1.68%"}, {"smiles": "Cc1cccc(Nc2nc(N[C@@H]3CCCC[C@H]3N)ncc2C(N)=O)c1", "Potency": "23.5 µM (active)"}, {"smiles": "COc1ccc2c(c1)CC[C@H]1[C@@H]2CC[C@]2(C)[C@@H](NCCCCCCN3C(=O)C=CC3=O)CC[C@H]12", "activity change, negative = inhibition": "3.93%"}, {"smiles": "CC(C)=CCCC(C)=CCCC(C)=CCCC(C)=CCCC(C)=CCCC(C)=CCCC(C)=CCCC(C)=CCCC(C)=CCO", "activity change, negative = inhibition": "1.74%"}, {"smiles": "CC[C@H](C)n1cc(C)c2c(C(=O)NCc3c(C)cc(C)[nH]c3=O)cc(-c3ccc(N4CCNCC4)nc3)cc21", "activity change, negative = inhibition": "2.31%"}, {"smiles": "O=C(NCCCCN1CCOCC1)c1cc2ccccc2o1", "activity change, negative = inhibition": "8.98%"}, {"smiles": "CC(C)(OCc1nn(Cc2ccccc2)c2ccccc12)C(=O)O", "activity change, negative = inhibition": "4.95%"}, {"smiles": "CN(C)S(=O)(=O)c1ccc2c(c1)C(=Cc1cc3c([nH]1)CCCC3)C(=O)N2", "activity change, negative = inhibition": "3.59%"}, {"smiles": "N[C@@H](CC(=O)N1CCn2c(nnc2C(F)(F)F)C1)Cc1cc(F)c(F)cc1F", "activity change, negative = inhibition": "0.906%"}, {"smiles": "CN1CCN2c3ncccc3Cc3ccccc3C2C1", "note": "(stereo not given)", "activity change, negative = inhibition": "11.8%"}, {"smiles": "COc1cc(Nc2nc3ccccc3nc2NS(=O)(=O)c2ccc(NC(=O)c3ccc(C)c(OC)c3)cc2)cc(OC)c1", "activity change, negative = inhibition": "3.72%"}, {"smiles": "COc1cc(CNC(=O)CCCCC=CC(C)C)ccc1O", "activity change, negative = inhibition": "-1.06%"}, {"smiles": "COc1ccc(-c2oc3c(CC=C(C)C)c(O)cc(O)c3c(=O)c2O)cc1", "activity change, negative = inhibition": "4.17%"}, {"smiles": "CC(C)(C)c1nc(-c2cccc(NS(=O)(=O)c3c(F)cccc3F)c2F)c(-c2ccnc(N)n2)s1", "activity change, negative = inhibition": "33.8%"}, {"smiles": "CNC1[C@H](O)C(O[C@@H]2C(O)C(O[C@H]3O[C@H]([C@@H](C)NC)CC[C@H]3N)[C@@H](N)C[C@H]2N)OC[C@]1(C)O", "note": "(stereo not given in full)", "activity change, negative = inhibition": "-1.32%"}, {"smiles": "CC[C@H](C)C(=O)O[C@H]1C[C@H](O)C=C2C=C[C@H](C)[C@H](CC[C@@H](O)C[C@@H](O)CC(=O)O)[C@H]21", "activity change, negative = inhibition": "1.98%"}, {"smiles": "COc1ccnc(CS(=O)c2nc3ccc(OC(F)F)cc3[nH]2)c1OC", "note": "(stereo not given)", "Potency": "inactive"}, {"smiles": "NCC1CCC(C(=O)O)CC1", "note": "(stereo not given)", "activity change, negative = inhibition": "4.82%"}, {"smiles": "C=CCc1cccc(C=NNC(=O)CN2CCN(Cc3ccccc3)CC2)c1O", "Potency": "13.2 µM (active)"}, {"smiles": "O=C(O)C1=CC(O)C(O)[C@H](O)C1", "note": "(stereo not given in full)", "activity change, negative = inhibition": "6.9%"}, {"smiles": "Cc1ccc(NC(=O)c2cccc(N(C)C)c2)cc1NC(=O)c1ccc(O)cc1", "activity change, negative = inhibition": "18.8%"}, {"smiles": "CCOc1ccccc1N=Nc1c(C)[nH]n(-c2nc(-c3ccccc3)cs2)c1=O", "activity change, negative = inhibition": "-0.905%"}, {"smiles": "C[C@@H]1[C@H](C)CC[C@]2(C(=O)O)CC[C@]3(C)C(=CC[C@@H]4[C@@]5(C)CC[C@H](O)C(C)(C)[C@H]5CC[C@]43C)[C@@H]12", "activity change, negative = inhibition": "4.65% [at 92.8 µM]"}, {"smiles": "CC(=O)OCC(=O)[C@@]12OC(C)(C)O[C@H]1C[C@H]1[C@@H]3C[C@H](F)C4=CC(=O)C=C[C@]4(C)[C@@]3(F)[C@@H](O)C[C@@]12C", "activity change, negative = inhibition": "3.76%"}, {"smiles": "Nc1ccn([C@@H]2O[C@H](CO)[C@@H](O)[C@H]2O)c(=O)n1", "activity change, negative = inhibition": "-27.2%"}, {"smiles": "O=C1CCCC(=O)C1C(=O)c1ccc(C(F)(F)F)cc1[N+](=O)[O-]", "activity change, negative = inhibition": "-0.114%"}, {"smiles": "CN(C)c1ccccc1CN1CCCN(Cc2ccccc2N(C)C)C1c1ccncc1", "Potency": "11.8 µM (active)"}, {"smiles": "CON(C)C(=O)N1N=C(c2cc(F)ccc2F)S[C@]1(CCCN)c1ccccc1", "Potency": "14.8 µM (active)"}, {"smiles": "O=C(CCCN1CCN(c2ccc(F)cc2)CC1)NC1c2ccccc2CSc2ccccc21", "note": "(stereo not given)", "activity change, negative = inhibition": "3.23%"}, {"smiles": "CC(C)(CO)[C@@H](O)C(=O)NCCC(=O)O", "activity change, negative = inhibition": "1.66%"}, {"smiles": "CC1=C(CC(=O)O)c2cc(F)ccc2C1=Cc1ccc(S(C)=O)cc1", "note": "(stereo not given)", "activity change, negative = inhibition": "21.1%"}]}]}
